Screen size: about 16,000 compounds; about 5,800 (36%) were called active. Another 23% or so got no clear call; they are omitted. The call rests on the fitted dose curve; in most records, active means well fitted curve in the direction sought with a large enough effect; inconclusive means small, poorly fitted or top-dose-only effect, or effect the other way; inactive means no such curve, though single readings can be large or run the other way. The list shows a part of the results.
Target: Cytochrome P450 2C19 (Homo sapiens) (UniProt P33261)
Sequence (P33261 whole entry, looked up): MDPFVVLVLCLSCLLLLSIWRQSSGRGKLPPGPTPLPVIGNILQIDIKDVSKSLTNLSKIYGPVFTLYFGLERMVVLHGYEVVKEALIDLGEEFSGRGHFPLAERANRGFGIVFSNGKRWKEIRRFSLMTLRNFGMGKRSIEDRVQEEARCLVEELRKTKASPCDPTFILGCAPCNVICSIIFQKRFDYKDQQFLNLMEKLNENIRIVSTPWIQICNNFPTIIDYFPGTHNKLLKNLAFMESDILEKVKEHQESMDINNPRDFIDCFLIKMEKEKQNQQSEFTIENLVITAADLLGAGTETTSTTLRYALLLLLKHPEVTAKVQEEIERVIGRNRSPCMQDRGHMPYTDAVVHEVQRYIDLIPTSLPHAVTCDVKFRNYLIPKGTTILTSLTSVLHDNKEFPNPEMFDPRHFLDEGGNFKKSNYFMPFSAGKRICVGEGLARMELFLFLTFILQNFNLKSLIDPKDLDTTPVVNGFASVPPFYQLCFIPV
Assay: Cytochrome panel assay with activity outcomes
Conditions: recombinant CYP, pro-luciferin dealkylation, luminescence, p450-cyp2c19; series mostly up to 57.1 µM
On the % scale 0 is the no-effect control and ±100 the full control effect.

AC50, active:
N#Cc1ccc(C(c2nnnn2C2CCCC2)N2CCC(Cc3ccccc3)CC2)cc1 (centres undefined) 3.55 µM, Cc1nn(C)c(Oc2cccc(Cl)c2)c1C=O 6.31 µM, Cc1cccc(CNc2ncncc2-c2cccc(NS(C)(=O)=O)c2)c1 6.31 µM, O=C(CN1CCN(CC(=O)Nc2ccccc2Cl)CC1)Nc1ccc2c(c1)OCCO2 0.891 µM, CCOC(=O)c1sc(=S)n(-c2cccc(C(F)(F)F)c2)c1SC 1.26 µM, Cc1ccc(NC(=O)CN2CCC(NC(=O)Cc3ccccc3)CC2)cc1C 0.0178 µM, COc1ccc(NC(=O)CSc2nc(C)c3c(c2C#N)CCCC3)cc1 1.12 µM, O=C(CSc1nnc(-c2ccccn2)n1Cc1ccco1)Nc1ccc2c(c1)OCO2 6.31 µM, COc1ccc2c(c1)-c1c(sn(-c3ccc(OC)c(OC)c3)c1=S)C(C)(C)N2 6.31 µM, Cc1nn(C(C)C(=O)Nc2ccc(Cl)cn2)c(C)c1[N+](=O)[O-] (centres undefined) 3.16 µM, O=C(c1ccco1)N(CCC(c1ccccc1)c1ccco1)Cc1ccco1 (centres undefined) 3.98 µM, Cc1nn(-c2ccc(F)cc2)c(Cl)c1/C=C(\CCC(=O)O)c1nc2ccccc2s1 15.8 µM, CCOc1ccc(N2C(=O)CS/C2=N/NC(=O)COc2ccc3ccccc3c2)cc1 15.8 µM, COc1cccc(-c2ccc3ncnc(NC4CC4)c3c2)c1 1.26 µM, Clc1cccc(CSc2nnc(-c3sccc3-n3cccc3)o2)c1 1.58 µM, Cc1cccc[n+]1CC(=O)Nc1ccc([N+](=O)[O-])cc1Cl 3.16 µM, COc1ccc(NC(=O)CSc2ccc3c4c(cccc24)C(=O)c2ccccc2-3)cc1 0.708 µM, O=C(CCCCn1c(=S)[nH]c2ccsc2c1=O)NCc1ccco1 14.1 µM, O=C(Cc1ccccc1)Nc1nc2ccc(Cl)cc2c2nc(-c3ccco3)nn12 1.58 µM, COc1ccccc1CCn1c(=O)c(-c2cc(F)cc(F)c2)nc2cncnc21 1.58 µM, CC1=CC(=O)C=CC1(C)C(Cl)(Cl)Cl (centres undefined) 25.1 µM, CC(C)(C)C(=O)Nc1ccnc(-c2cccnc2)n1 2.24 µM, Cc1cc(O)c(C(C)C)cc1C1(c2cc(C(C)C)c(O)cc2C)OC(=O)c2ccccc21 3.16 µM, O=C(Nc1cc2c(oc1=O)CCCC2=O)c1ccc(Cl)cc1 22.4 µM, O=C(N1CCOCC1)N1CCN(c2ccccc2)CC1 14.1 µM, Cc1c(OCC(F)(F)F)ccnc1CSc1nc2ccccc2[nH]1 1.58 µM, FC(F)(F)c1ccccc1-c1cncnc1NCCc1cnc[nH]1 0.01 µM, CCOC(=O)c1ccc(NC(=O)Nc2ccc3c4c(cccc24)C(=O)N3CC)cc1 11.2 µM, COc1ccc(/C=N/n2cnc3c([nH]c4ccc(Br)cc43)c2=O)cc1CN1CCOCC1 3.55 µM, CCCCNC(=O)Cc1coc2ccc3ccccc3c12 3.16 µM

AC50, inactive:
NCCSSCCN, CCCCCC(=O)Nc1cc2[nH]c(=O)cc(COC)c2cc1C, CC(=O)N1CCC[C@@]2(CCN(Cc3ccccc3)C2)C1, O=C(NCC1CCCO1)c1nn2c(c1Cl)NC(c1ccc(F)cc1)CC2C(F)(F)F (centres undefined), CCOc1cc(CC(=O)N[C@@H](CC(C)C)c2ccccc2N2CCCCC2)ccc1C(=O)O, FC(F)(F)c1cc(Sc2ccccc2)nc(-c2ccccn2)n1, COc1ccc(/C(O)=C2/C(=O)C(=O)N(CCN3CCOCC3)C2c2ccc(C)cc2)cc1 (centres undefined), Nc1nc2c(c(=O)[nH]1)N(C=O)[C@H](CNc1ccc(C(=O)N[C@@H](CCC(=O)O)C(=O)O)cc1)CN2, CC(=O)NCCNc1ncncc1-c1ccccc1CN(C)C, COCCn1c(=O)c(-c2cccs2)nc2cnc(N(C)C)nc21, CCNc1ncc2nc(-c3cn(C)c4ccccc34)c(=O)n(CCC#N)c2n1, CN(C)c1ncc2ncc(=O)n(C)c2n1, CC(=O)Nc1ccc(N2C(=O)CC(c3ccccc3)CC2=O)cc1, N[C@H](C(=O)N[C@@H]1C(=O)N2C(C(=O)O)=C(Cl)CS[C@@H]12)c1ccccc1, C#CCSc1nnc(-c2cc3c(C(F)(F)F)nn(C)c3s2)n1C, Cc1nc2ncnn2c(C)c1CCC(=O)Nc1ccc(S(=O)(=O)N2CCCCCC2)cc1, OC[C@@H]1O[C@@H](n2cnc3cncnc32)[C@@H](O)[C@H]1O, Cc1sc2nc(SCc3nc(-c4cccs4)no3)n(-c3ccccc3)c(=O)c2c1C, C[C@@]1(C(NC(=O)Cc2ccccc2)c2ccc(-c3ccccc3)cc2)C[C@H]1C1CCCCC1 (some centres undefined), COc1ccc(NC(=O)N2CC3(CCN(S(=O)(=O)c4ccccc4)CC3)C2)cc1, COC(=O)N1CCC[C@@]2(CCN(C(=O)Nc3cccc(C#N)c3)C2)C1, CS(=O)(=O)c1cnc2c(-c3ccc(F)cc3)cnn2c1N, CCS(=O)(=O)c1ccc2c(c1)N(S(C)(=O)=O)CC(C(=O)NCCOC)O2 (centres undefined), O=C(Nc1c(C(=O)N2CCCCC2)cnn1-c1ccccc1)c1ccco1, CNc1c2c(nn1C)CCCC2, Cc1cc(C(C)(C)C)cc(C)c1CC1=NCCN1, CCOc1c2ccc(C(=O)NC3CCCc4ccccc43)cc2nn1C (centres undefined), CNC(=O)Oc1ccc2c(c1)[C@@]1(C)CCN(C)[C@@H]1N2C

activity, negative = inhibition, inactive:
CC(C)=CCC/C(C)=C/CO/N=C1/C[C@@H](O)[C@@H](O)[C@@H]2[C@@H]3C(=O)N(C4CCCCC4)C(=O)[C@H]3CC[C@H]12 -23.1% [at 11.4 µM], CCOc1ccccc1/C=C(\C#N)C(N)=O -18.7% [at 11.4 µM], CC(C)(CO[C@H]1C[C@H]2CC[C@@]1(C)C2(C)C)[N+](=O)[O-] 12.6% [at 11.4 µM], O=C1CCCC=C1[C@@H](O)C1CCCCC1 19.2% [at 11.4 µM], CSc1cccc(NC(=O)OC2CCCCCCCCCCC2)c1 -41.3% [at 11.4 µM], C1CCC(C(C[C@@H]2CCCCN2)C2CCCCC2)CC1 -2.64% [at 25.6 µM]

Source: PubChem BioAssay AID1851 (National Center for Advancing Translational Sciences (NCATS), 2009)
